molecular target: Homeodomain-interacting protein kinase 1 (Homo sapiens) (UniProt Q86Z02); details: at 1 µM
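Note: values are mean percent inhibition.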

Sequence of Homeodomain-interacting protein kinase 1 (Homo sapiens) (Q86Z02 whole entry, looked up): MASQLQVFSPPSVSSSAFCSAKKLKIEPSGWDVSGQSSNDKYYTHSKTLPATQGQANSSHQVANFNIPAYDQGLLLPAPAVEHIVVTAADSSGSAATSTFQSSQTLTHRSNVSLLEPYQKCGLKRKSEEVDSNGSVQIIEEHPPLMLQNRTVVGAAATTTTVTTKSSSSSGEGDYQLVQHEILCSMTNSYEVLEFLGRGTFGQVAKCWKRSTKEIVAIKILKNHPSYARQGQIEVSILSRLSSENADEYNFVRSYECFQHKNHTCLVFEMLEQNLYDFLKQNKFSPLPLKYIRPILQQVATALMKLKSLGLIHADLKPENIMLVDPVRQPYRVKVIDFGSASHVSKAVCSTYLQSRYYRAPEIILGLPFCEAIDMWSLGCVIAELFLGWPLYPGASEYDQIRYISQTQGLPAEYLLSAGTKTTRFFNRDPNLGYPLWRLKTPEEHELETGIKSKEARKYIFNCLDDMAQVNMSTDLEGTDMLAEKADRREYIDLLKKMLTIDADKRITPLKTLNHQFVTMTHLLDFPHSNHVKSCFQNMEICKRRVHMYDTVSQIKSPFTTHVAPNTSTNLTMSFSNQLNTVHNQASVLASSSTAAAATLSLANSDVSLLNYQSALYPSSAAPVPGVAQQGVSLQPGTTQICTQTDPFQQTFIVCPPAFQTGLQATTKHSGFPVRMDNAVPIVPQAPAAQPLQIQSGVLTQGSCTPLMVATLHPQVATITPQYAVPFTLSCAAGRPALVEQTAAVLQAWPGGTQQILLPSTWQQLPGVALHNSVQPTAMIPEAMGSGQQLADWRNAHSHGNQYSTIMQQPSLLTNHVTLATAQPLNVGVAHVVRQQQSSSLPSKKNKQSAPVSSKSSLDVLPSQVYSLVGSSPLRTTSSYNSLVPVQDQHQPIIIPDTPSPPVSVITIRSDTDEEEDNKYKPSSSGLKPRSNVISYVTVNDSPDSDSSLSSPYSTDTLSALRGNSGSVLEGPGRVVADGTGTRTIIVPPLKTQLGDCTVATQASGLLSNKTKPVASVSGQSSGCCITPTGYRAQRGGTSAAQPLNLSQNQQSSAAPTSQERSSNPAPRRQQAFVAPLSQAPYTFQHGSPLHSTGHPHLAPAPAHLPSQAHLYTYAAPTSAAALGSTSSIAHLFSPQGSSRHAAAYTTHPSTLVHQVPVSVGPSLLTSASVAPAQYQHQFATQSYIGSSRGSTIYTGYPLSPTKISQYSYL

Row | SMILES | inhibition
1 | CS(=O)(=O)CCNCc1cc(-c2cc3c(Nc4ccc(OCc5cccc(F)c5)c(Cl)c4)ncnc3s2)cs1 | -1.08%
2 | CCC(=O)Nc1ccc(C)c(-c2ccc(C(=O)NCC3CC3)cc2)c1 | -2.43%
3 | COc1cc(Nc2ncc3c(C)nc(-c4cccc(C(F)(F)F)c4)n3n2)cc(OC)c1OC | 26.8%
4 | Fc1ccc(-c2nc3n(c2-c2ccncc2)CCS3)cc1 | -3.92%
5 | NC(=O)c1cc(-c2ccncc2)cc(-c2ccccc2)c1N | -0.02%
6 | CCc1nccc2c1nc(-c1nonc1N)n2CC | 6.91%
7 | CN(C)c1ccc2c(c1)/C(=C/Nc1ccc(S(N)(=O)=O)cc1)C(=O)N2 | 12%
8 | CS(=O)(=O)CCNCc1ccc(-c2ccc3ncnc(Nc4ccc(OCc5ccccc5)c(Br)c4)c3c2)o1 | -4.53%
9 | Cc1nnc(-c2ccc(C)c(-c3ccc(C(=O)NCc4ccc(Cl)cc4)cc3)c2)o1 | -3.98%
10 | Cc1ccc(C(=O)NC2CCC2)cc1-c1ccc(C(=O)NCC2CC2)cc1 | 2.06%
11 | Clc1ccc(CNc2nccc(-c3cnn4ncccc34)n2)cc1 | 57.9%
12 | c1ccc(-c2n[nH]cc2-c2ccnc(-c3ccc(OCCN4CCOCC4)cc3)c2)nc1 | 2.07%
13 | CCS(=O)(=O)c1ccc(OC)c(Nc2ncc(-c3cccc(-c4ccccc4F)c3)o2)c1 | 6.56%
14 | COc1cc2ncn(-c3cc(OCc4cccs4)c(C(N)=O)s3)c2cc1OC | 18.1%
15 | O=C1Nc2ccccc2/C1=C/Nc1ccc(-n2cncn2)cc1 | 5.5%
16 | C/C(Nc1ccc(S(N)(=O)=O)cc1)=C1/C(=O)Nc2ccccc21 | -1.35%
17 | CCc1cccc(CC)c1/C=C/c1cncc(C(=O)NC)c1 | 7.03%

Row | SMILES | inhibition
18 | NC(=O)c1cc(-c2ccc(F)cc2)cc(-c2ccncc2)c1N | 0.21%
19 | O=C(NCC1CC1)c1ccc(-c2cccc(C(=O)NC3CC3)c2)cc1 | 5.27%
20 | COc1ccc2ncn(-c3cc(O[C@H](C)c4ccccc4Cl)c(C(N)=O)s3)c2c1 | -1.67%
21 | O=C1Nc2ccc(I)cc2C1=Cc1cc(Br)c(O)c(Br)c1 | 6.66%
22 | Fc1ccc(-c2ncn(CCCN3CCOCC3)c2-c2ccncc2)cc1 | -1.47%
23 | COc1ccc2cc(-c3c(-c4ccncc4)nc(-c4ccc([S+](C)[O-])cc4C)n3C)ccc2c1 (centres undefined) | 6.01%
24 | COC(=O)Nc1nc2ccc(Sc3ccc(NC(=O)Nc4cc(C(F)(F)F)ccc4F)cc3)cc2[nH]1 | 3.89%
25 | CN(C)CCCNc1nccc(-c2c(-c3ccc(F)cc3)nn3cc(C(F)(F)F)ccc23)n1 | 1.54%
26 | CCS(=O)(=O)c1ccc(OC)c(Nc2ncc(-c3ccccc3Cl)o2)c1 | 9.06%
27 | Fc1ccc(-c2c(-c3ccncc3)nc3n2CCS3)cc1 | 4.73%
28 | CCN(CC)Cc1ccc(Nc2nccc(-c3cnn4ncccc34)n2)cc1 | 71.9%
29 | COc1cc2ncn(-c3cc(OCCc4ccccc4)c(C(N)=O)s3)c2cc1OC | 3.92%
30 | Cc1ccc(NC(=O)c2ccoc2)cc1-c1ccc(C(=O)NCC2CC2)cc1 | 0.37%
31 | NS(=O)(=O)c1ccc(N/N=C2\C(=O)Nc3ccc(C(=O)NCCCn4ccnc4)cc32)cc1 | 34.3%
32 | NCc1ccc(-n2c(-c3nonc3N)nc3cnccc32)cc1 | 9.18%
33 | COc1cccc(-n2cnc3c(N/N=C/c4ccncc4)ncnc32)c1 | -0.32%
34 | C[C@@H](Oc1cc(-n2cnc3ccc(OC4CCN(C)CC4)cc32)sc1C(N)=O)c1ccccc1Cl | 2.08%

— ChEMBL document CHEMBL1961873, “Compounds: GSK PKIS; Assays: Nanosyn kinase panel” (2012)
